Screening data (PubChem BioAssay)
Pol kappa inh: inhibitors of human DNA polymerase kappa | Potency, µM (titrated, usually from 107 µM), hits mostly inhibitors | 0.53% of 400,000 active | Q9UBT6 | purified Pol kappa, fluorescent DNA synthesis assay, 10 min
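Kinetic fluorescence screen: compound preincubated 15 min RT with 10 nM enzyme; 50 nM substrate (final) initiates; reads at 0/10 min.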
L3MBTL1 inh: blocks human L3MBTL1 | Q9Y468 | AlphaScreen L3MBTL1–H3K9me1 peptide binding | Potency, µM (series often up to 57.1 µM), actives largely listed as inhibitors | 0.66% of 230,000 active; note: nearly all actives have a fitted effect of over 60% in size
Target sequence (Q9Y468 whole entry, looked up): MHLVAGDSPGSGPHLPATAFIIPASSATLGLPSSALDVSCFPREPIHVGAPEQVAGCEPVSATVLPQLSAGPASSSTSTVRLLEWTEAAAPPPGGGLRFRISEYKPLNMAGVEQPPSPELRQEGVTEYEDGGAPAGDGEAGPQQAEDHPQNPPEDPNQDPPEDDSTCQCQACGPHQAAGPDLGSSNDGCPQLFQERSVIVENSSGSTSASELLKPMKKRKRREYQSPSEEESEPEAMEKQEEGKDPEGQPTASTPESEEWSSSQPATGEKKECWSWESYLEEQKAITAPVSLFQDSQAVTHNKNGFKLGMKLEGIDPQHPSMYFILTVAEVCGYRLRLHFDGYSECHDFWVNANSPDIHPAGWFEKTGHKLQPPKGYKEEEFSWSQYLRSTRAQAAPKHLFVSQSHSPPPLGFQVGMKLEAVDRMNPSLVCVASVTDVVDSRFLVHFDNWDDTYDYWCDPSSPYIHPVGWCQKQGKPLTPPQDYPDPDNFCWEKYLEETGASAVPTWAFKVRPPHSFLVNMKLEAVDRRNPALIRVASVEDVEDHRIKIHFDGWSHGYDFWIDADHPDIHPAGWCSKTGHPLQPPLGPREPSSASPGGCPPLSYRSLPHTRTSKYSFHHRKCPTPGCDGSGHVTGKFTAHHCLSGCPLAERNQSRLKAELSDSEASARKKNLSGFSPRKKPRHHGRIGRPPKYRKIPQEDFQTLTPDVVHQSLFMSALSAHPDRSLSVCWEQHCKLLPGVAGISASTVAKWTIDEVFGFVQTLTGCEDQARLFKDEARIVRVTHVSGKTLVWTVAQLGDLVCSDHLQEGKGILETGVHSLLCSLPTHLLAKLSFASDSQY
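AlphaScreen assay: L3MBTL1 (50 nM final) was preincubated 30 min at room temperature with biotinylated H3(1-15)K9me1 peptide (75 nM final), then 30 min with library compounds; streptavidin donor and nickel chelate acceptor beads (10 ug/mL final) added, 30 min dark.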
Pol beta inh: DNA polymerase beta (human) inhibition; Potency, µM (doses to about 114 µM), actives largely listed as inhibitors; 1.3% of 340,000 active; Pol beta primer extension/strand displacement, fluorescence kinetic
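Reaction started by 50 nM substrate onto compound-treated Pol beta (10 nM, 15 min preincubation, room temperature); plates read at 0 min and 10 min. Normalized concentration-effect data fitted by four-parameter Hill equation.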
POLH inh: DNA polymerase eta (human) inhibition; recombinant Pol eta, fluorescent DNA replication assay; Potency, µM (titrated, usually from 114 µM), usual class: inhibitors; 1.2% of 390,000 active; AID 588591
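Fluorescent replication assay: 50 nM final substrate added after a 15 min room-temperature compound preincubation with 10 nM enzyme. Signal taken at 0 min and again at 10 min.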
POLI inh: DNA polymerase iota (human) inhibition; AID 588590; Pol iota fluorescent replication assay, 10 min; 1% of 390,000 active; Q9UNA4; Potency, µM (highest dose often 115 µM), most hits filed as inhibitors
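Pol iota at 10 nM preincubated 15 min with compounds at room temperature; reaction started with fluorescent substrate, 50 nM final. Fluorescence read kinetically at 0 and 10 min; buffer-only wells as negative control.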
Large screens that a line does not name were inactive. A selection: hits, their analogues and other compounds. The true share with any hit is near 2.4%. Calls come from the whole dose curve; as a rule, active = well fitted curve in the direction sought with a large enough effect; inconclusive = small, poorly fitted or top-dose-only effect, or another doubt; inactive = no such curve, though single readings can be large; an effect the other way counts as inactive or inconclusive.

COc1ccccc1N(C)S(=O)(=O)c1ccc(C(=O)N2CCCC(C(F)(F)F)C2)cc1 (configuration not stated)	none (no result: Pol beta inh)
COc1cccc(NS(=O)(=O)c2ccc3[nH]cc(C(=O)N(C)Cc4ccco4)c(=O)c3c2)c1	Pol kappa inh inconclusive, Pol beta inh inconclusive, POLH inh inconclusive, POLI inh 79µM (no result: L3MBTL1 inh)
CCCOC(=O)C1=C(C)N(C)C(=O)NC1c1cc2c(cc1[N+](=O)[O-])OCO2 (configuration not stated)	Pol kappa inh 79µM, L3MBTL1 inh inconclusive, Pol beta inh inconclusive, POLI inh 4.5µM
CCOc1cc(NC(=O)c2ccco2)c(OCC)cc1NC(=O)Cc1ccc(OC)c(OC)c1	POLI inh 50µM
COCCN(C(=O)COC(=O)/C=C/c1ccc(C)o1)c1c(N)n(Cc2ccccc2)c(=O)[nH]c1=O	POLI inh 79µM (no result: L3MBTL1 inh)
O=C(Nc1ccccc1)c1cccc(NC(=O)c2ccco2)c1	none (no result: L3MBTL1 inh, Pol beta inh)
CC12CCC(C(=O)NCc3ccc4c(c3)OCO4)(OC1=O)C2(C)C (configuration not stated)	POLI inh 89µM
CCCCCCC/C=C\CCCCCCCCC(=O)O	Pol kappa inh inconclusive, Pol beta inh inconclusive, POLH inh inconclusive, POLI inh 28µM (no result: L3MBTL1 inh)
CN1CCCc2cc(/C=C/c3ccnc4ccccc34)ccc21	none (no result: L3MBTL1 inh, Pol beta inh, POLH inh)
O=C1CSc2nc3ccccc3n21	none
COc1ccc(/C=N/Nc2nonc2N)cc1	none
CCN1C(=O)N/C(=C/c2ccc(C)o2)C1=O	Pol beta inh inconclusive, POLI inh 40µM
CN(C)c1c(Cl)cc(/C=C/c2ccnc3ccccc23)cc1Br	POLI inh inconclusive (no result: L3MBTL1 inh, Pol beta inh, POLH inh)
Cc1ccc(C2CC(=O)N3CN(c4ccc(Br)cc4)CSC3=C2C#N)o1 (configuration not stated)	Pol beta inh 32µM, POLI inh inconclusive (no result: L3MBTL1 inh)
CCOC(=O)c1noc2ncnc(Nc3cccc(C(F)(F)F)c3)c12	Pol kappa inh inconclusive (no result: L3MBTL1 inh)
O=C(N/N=C/c1ccoc1)c1ccccc1O	Pol kappa inh inconclusive, Pol beta inh 22.4µM, POLH inh 44.7µM, POLI inh inconclusive (no result: L3MBTL1 inh)
O=C(NCCc1ccccc1)C(c1cccs1)N(C(=O)c1csnn1)C1CC1 (configuration not stated)	POLI inh 89µM
O=C(Nc1ccc2nccnc2c1)N1CCCCCC1	POLI inh inconclusive (no result: L3MBTL1 inh, Pol beta inh, POLH inh)
O=C(O)C1CC=CCC1C(=O)Nc1cccc(F)c1 (configuration not stated)	Pol beta inh 28µM
COC(=O)[C@]1(C)N[C@H](CN(C)S(=O)(=O)c2ccc(-c3ccccc3)cc2)[C@@H]2C(=O)N(C)C(=O)[C@@H]21	none (no result: Pol beta inh)
CNC(=S)N/N=C/c1cc(Br)cc(Br)c1O	L3MBTL1 inh 2µM
Cc1ccc(-n2nc(C)c3c(C(F)(F)F)cc(-c4cccnc4)nc32)cc1Cl	none (no result: L3MBTL1 inh)
CN1/C(=C/c2cccc[n+]2C)Sc2ccccc21	Pol beta inh 31.6µM, POLI inh inconclusive (no result: L3MBTL1 inh)
NS(=O)(=O)c1ccc(CCNc2nccn(-c3cccc(C(F)(F)F)c3)c2=O)cc1	none (no result: L3MBTL1 inh)
Cc1ccc(CNc2ccc3nnc(-c4ccccc4)n3n2)cc1	Pol beta inh 56µM, POLH inh inconclusive
COC(=O)c1ccc(Cn2c(O)c(N=NC(N)=S)c3ccccc32)o1	Pol kappa inh inconclusive, Pol beta inh inconclusive, POLH inh 50µM, POLI inh 32µM (no result: L3MBTL1 inh)
CCCc1ccc(C(=O)NNC(=O)c2ccc(Cl)cc2)cc1	Pol beta inh 32µM, POLH inh inconclusive, POLI inh inconclusive
COc1ccc(OC)c2sc(NC(=O)c3cccc(N4C(=O)CCC4=O)c3)nc12	Pol beta inh inconclusive, POLH inh inconclusive, POLI inh 28µM (no result: L3MBTL1 inh)
Cc1ccc(-c2csc(NC(=S)NC(=O)/C=C/c3ccco3)n2)cc1	Pol kappa inh inconclusive, POLI inh 50µM
COc1ccc2c(c1)CC(NC(=O)Nc1ccc(Br)c(C)c1)CO2 (configuration not stated)	none (no result: L3MBTL1 inh)
CC1Cn2c(C(=O)NCc3ccccc3Cl)cc3cccc(c32)S1 (configuration not stated)	none (no result: L3MBTL1 inh)
O=C(Nc1ccc2oc(-c3ccc(Cl)c(Cl)c3)nc2c1)c1ncn[nH]1	Pol kappa inh inconclusive, Pol beta inh 11µM, POLH inh inconclusive, POLI inh inconclusive (no result: L3MBTL1 inh)
O=C(COc1ccccc1C(=O)Nc1ccccc1)NCCCCc1ccccc1	none (no result: L3MBTL1 inh, Pol beta inh, POLH inh)
COc1ccc(-c2noc(-c3ccc(N4CCC(C)CC4)c([N+](=O)[O-])c3)n2)cc1OC	Pol kappa inh inconclusive, Pol beta inh 79.4µM (no result: L3MBTL1 inh)
O=C1COc2cc(S(=O)(=O)CCC(=O)N3CCN(c4cccc(Cl)c4)CC3)c(Cl)cc2N1	none (no result: L3MBTL1 inh)
O=C(O)c1cc(N/N=C/c2c(O)ccc3ccccc23)ccc1Cl	Pol kappa inh inconclusive, Pol beta inh 79µM, POLH inh inconclusive, POLI inh inconclusive (no result: L3MBTL1 inh)
O=C(Nc1nnc(SCCC2OCCO2)s1)C1CC(=O)N(c2ccc(F)cc2)C1 (configuration not stated)	Pol beta inh 45µM, POLH inh 20µM, POLI inh inconclusive (no result: L3MBTL1 inh)
C#CCOc1ccc(-c2nnc(Nc3cccc(C)c3)c3ccccc23)cc1	Pol kappa inh 89µM, POLI inh inconclusive (no result: L3MBTL1 inh)
C=C(C)C1CCC2(C(=O)O)CCC3(C)C(CCC4C5(C)C(C=O)C(O)C(C)(C)C5CCC43C)C12 (configuration not stated)	POLH inh 79µM (no result: L3MBTL1 inh)
Cn1c2ccccc2c(=O)c2cc(C#CC3(O)CCCCC3)ccc21	Pol beta inh inconclusive
Cn1c2ccccc2c(=O)c2ccc(C#CC3(N)CCCCC3)cc21	Pol kappa inh inconclusive, Pol beta inh 35µM, POLI inh inconclusive
CCc1ccc(OCC(=O)NNC(=O)Cc2cccs2)cc1	Pol beta inh 20µM, POLH inh inconclusive
Cc1cccc2c1-c1sc(C(=O)NCCc3ccc(Cl)cc3)cc1CO2	Pol beta inh 8.9µM, POLI inh inconclusive (no result: L3MBTL1 inh)
COc1ccccc1-c1nnc(SC/C(O)=C(\C#N)c2nc3ccccc3[nH]2)n1C1CCCCC1	POLH inh inconclusive
NS(=O)(=O)c1ccc(NS(=O)(=O)c2ccc(NC(=O)c3ccc(-c4ccccc4)cc3)cc2)cc1	Pol kappa inh inconclusive, Pol beta inh inconclusive, POLH inh inconclusive, POLI inh 56.2µM
Cc1cc(O)c(C(c2cccc(F)c2)N2CCN(c3ccccc3)CC2)c(=O)n1Cc1ccco1 (configuration not stated)	none (no result: L3MBTL1 inh)
C#CCNC(=O)C1=C[C@H](c2ccc(C#C)cc2)C[C@H](OCc2ccc(CO)cc2)O1	Pol kappa inh inconclusive, POLH inh 45µM, POLI inh inconclusive (no result: L3MBTL1 inh, Pol beta inh)
CCOc1cc(/C=C2\C(=N)N3N=C(CC)SC3=NC2=O)ccc1OCCOc1ccc(NC(C)=O)cc1	Pol beta inh 50.1µM (no result: L3MBTL1 inh)
O=C(NNC(=O)c1ccc([N+](=O)[O-])o1)c1ccccc1	none
O=c1oc2c(-c3ccc([N+](=O)[O-])cc3)cc(O)cc2s1	Pol kappa inh inconclusive, Pol beta inh inconclusive, POLH inh inconclusive, POLI inh 50µM
COCCN(C(=O)c1ccc2c(c1)C(=O)N(c1ccccc1Cl)C2=O)c1c(N)n(CC(C)C)c(=O)[nH]c1=O	none (no result: L3MBTL1 inh, Pol beta inh)
CCc1ccc2oc(-c3ccc(C)c(NC(=O)c4cc([N+](=O)[O-])ccc4N4CCOCC4)c3)nc2c1	none (no result: L3MBTL1 inh)
CN(C)c1ccc(-c2cc(C3C4C=CCCC4(C)C(=O)N3Cc3ccccc3)ccc2F)cc1 (configuration not stated)	none (no result: L3MBTL1 inh, Pol beta inh, POLH inh)
NC(=O)C1CCN(C(=O)c2ccccc2NC(=O)c2nsc3ccccc23)CC1	none (no result: L3MBTL1 inh)
COc1ccc(C)cc1NC(=O)C1CCN(S(=O)(=O)c2ccc3[nH]c4c(c3c2)CCCCC4)CC1	none (no result: L3MBTL1 inh)
Cc1cc(C)cc(C(=O)N/N=C/c2ccoc2)c1	POLI inh inconclusive (no result: L3MBTL1 inh)
